SMILES strings stand for the structures. In all, about 63,000 compounds went through this assay and about 1,100 (1.7%) were called active. The entries come from a sample that favours actives as a whole. Entries with a potency or affinity are not part of this list. Unmarked numbers belong to inactive results. Cut-off read from the data, not from the text of the source: active = cytotoxicity above about 50%; inactive = the rest.

A short description of this test: cytotoxicity in HPDE-C7 cells, cell-based, fluorescence, HTS (AID 430).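 Note: cells exposed to compound for 48 hours before viability readout; 0% = vehicle and 100% = reference cytotoxic drug.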 The following applies: HPDE-C7 pancreatic duct cells viability, at 10 µM, active compounds read high.
In the case of `O=C(c1cnc2n(c1=O)CCS2)N1CCN(c2ccc(Cl)c(Cl)c2)CC1`, the cytotoxicity was -3.5%.
The result for `Cc1cccc(CN2CCN(C(c3ccccc3)c3ccc(Cl)cc3)CC2)c1` (configuration not stated) reads 95.1% (active); that for `O=C(CN1CCN(c2ccc(F)cc2)CC1)Nc1ccc(-n2cnnn2)cc1`, 16.2%.
The same measure for `CCCc1nc2ccccc2c(C(=O)OC2CCOC2=O)c1CC` (configuration not stated): -7.5%; for `CCCCOC(=O)CSC1=C(C#N)C(c2ccc3c(c2)OCO3)CC(=O)N1` (configuration not stated): 28.6%.
The same measure for `Cc1ccc(S(=O)(=O)CCC(=O)OCC(=O)Nc2cc(C)on2)cc1`: -14.2%; for `CC(=O)c1c(C)[nH]c(C(=O)N2CCN(c3ncccn3)CC2)c1C`: 2.1%.
As to `COCc1nnc(NC(=O)c2ccc(S(=O)(=O)N(C)C3CCCCC3)cc2)o1`, the cytotoxicity was 47.9%.
The result for `O=C(OCC#CCSc1nc2ccccc2s1)c1ccco1` reads -5.2%.
The same measure for `CN(C)c1ccc(CN2CCCC(O)C2)cc1` (configuration not stated): 0.6%; for `COCCn1c(SCC(=O)N2CCCc3ccccc32)nnc1-c1ccco1`: -4.5%; for `c1ccc2[nH]c(-c3ccnc4ccccc34)nc2c1`: 3%.
The result for `CC1CCCN(S(=O)(=O)c2ccc(S(=O)(=O)N3CCCN(Cc4ccccc4)C3)cc2)C1` (configuration not stated) reads 3.7%; that for `O=C(COc1ccc(S(=O)(=O)NC2CCCCC2)cc1Cl)NCC1CCCO1` (configuration not stated), -2.7%.
Turning to `CSc1nc(N)nc(SCC(=O)c2ccc(C)cc2)c1C#N`, the cytotoxicity was 3.8%.
The same measure for `CCCn1c(N)c(N(C)C)c(=O)n(CC(=O)Nc2ccc(OC(F)(F)F)cc2)c1=O`: -2.7%; for `CCOC(=O)N1CCN(S(=O)(=O)c2ccc(C(=O)Nc3ccc(F)cc3F)cc2)CC1`: 58% (active); for `COCCNc1ncnc2c1cnn2-c1ccc(Cl)cc1`: 4.6%.
The result for `O=C1CC(c2cccc(Cl)c2)Cc2nc(N3CCOCC3)ncc21` (configuration not stated) reads -14.6%.
The same measure for `CCCCC(=O)Nc1nc(C)c(C(C)=O)s1`: -0.6%.
As for `Cn1c(Cn2nnc3ccccc32)nnc1SCC(=O)N1c2ccccc2Sc2ccccc21`, the cytotoxicity is -9.1%.
The same measure for `CCNc1sc(C(=O)c2cccs2)c(N)c1-c1nc2ccccc2s1`: 73.7% (active); for `CCOC(=O)C1=C(C)NC(SCC(=O)Nc2cc(C)on2)=C(C#N)C1c1cccs1` (configuration not stated): 10.6%.
The same measure for `CCn1c(=O)c(C(=O)Nc2cccnc2)c(O)c2ccccc21`: 15.8%; for `Cc1ccc(C)c(C(=O)CSc2n[nH]c(C(C)C)n2)c1`: -7.1%.
On to `COc1ccccc1S(=O)(=O)Cc1ccc(C(=O)N2CCN(c3cccc(Cl)c3)CC2)o1`, for which the cytotoxicity was 60.8% (active).
The result for `Cc1ccc(S(=O)(=O)Cn2nnnc2C(C(C)C)N2CCN(Cc3ccco3)CC2)cc1` (configuration not stated) reads -0.6%; that for `COc1ccc(CNC(=O)C2CCCN2S(=O)(=O)c2ccc(C)cc2)cc1` (configuration not stated), 9.7%.
The same measure for `Cc1[nH]n2c(=O)cc(C(C)C)nc2c1-c1ccccc1`: 12.7%; for `c1cncc(Nc2nc(-c3ccncc3)cs2)c1`: -3.1%.
`O=S(=O)(Nc1ccc2c(c1)nc1n2CCN(Cc2ccccc2)C1)c1ccc(Cl)cc1`: the cytotoxicity is 68.2% (active).
As for `Cc1nc(Nc2ccc(F)cc2)[nH]c(=O)c1CCC(C)C`, the cytotoxicity is 62.1% (active).
The same measure for `O=C(C1CCN(S(=O)(=O)c2ccc(Br)s2)CC1)N1CCc2ccccc21`: 10.9%; for `S=C(N=Nc1ccccc1)NNc1ccccc1`: 58.8% (active); for `CCOC(=O)c1sc(NC(=O)CSc2nc3c(cc2C#N)CCC3)c(C#N)c1C`: 4.5%.
The result for `O=c1c2ccccc2nc(SCc2ccccc2)n1Cc1ccco1` reads 8.4%; that for `COC(=O)c1c(NC(=O)c2ccoc2C)sc2c1CCC2`, -21%.
The same measure for `O=C(NCCCNC(=O)c1ccccn1)c1ccccn1`: 15.3%.
For the compound `Cc1ccc(OCc2nc(-c3ccccn3)no2)c(Br)c1`, the cytotoxicity is 12.5%.
The result for `Cc1nc2ccccc2n1-c1ccccc1` reads -4%; that for `CCOC(=O)c1c(CN2CCCCC2)n(C)c2cc(Br)c(OC)cc12`, 8.3%.
The same measure for `COc1ccc(N2C(=O)CSC23C(=O)Nc2ccccc23)cc1OC` (configuration not stated): -18.4%; for `N#Cc1cn(Cc2cccc(Cl)c2)c2ccccc12`: 56.1% (active); for `CCOC(=O)N1CCN(C(=O)CCn2c(=S)[nH]c3cc(OCC)c(OCC)cc3c2=O)CC1`: 1.3%.
The same measure for `COCCCn1c(-c2ccsc2)nc2c1c(=O)[nH]c(=O)n2Cc1ccccc1`: -11%.
With `Cc1nn(CCO)c2c1C(=O)CCC2`, the cytotoxicity was -9.1%.
The same measure for `COc1ccc(NC(=O)c2nc[nH]c2C(=O)Nc2ccccc2C)cc1`: 55.3% (active); for `CC12CN3CC(C)(CN(C1)C3c1cc3ccccc3[nH]1)C2=O` (configuration not stated): 14.8%; for `COc1ccccc1-c1cc(C(F)(F)F)nc(N2CCOCC2)n1`: -5.9%.
The same measure for `c1coc(CNc2nc(N3CCCCC3)nc3ccccc23)c1`: 25.2%; for `Clc1ccc(-c2ccc(-c3nn4c(-c5ccco5)nnc4s3)o2)cc1`: -11.9%.
As for `CCOC(=O)c1ccc(NC(=O)CN2CCN(c3ccccc3)CC2)cc1`, the cytotoxicity was 6%.
In the case of `CC(=O)OCC1OC(n2ccc(=O)[nH]c2=O)C(O)C1O` (configuration not stated), the cytotoxicity was -11.3%.
The same measure for `O=C(O)C1CCCCC1C(=O)Nc1ccc2c(c1)CCC2` (configuration not stated): -13.4%; for `COc1cc(C)c(C(C)C)cc1S(=O)(=O)N1CCN(C)CC1`: -22.7%.
The same measure for `O=C(NCC1CCCO1)C1CCC(CNS(=O)(=O)c2ccccc2)CC1` (configuration not stated): 13.6%; for `Cc1ccc(-n2ncc3c(=O)n(Cc4ccccn4)cnc32)cc1C`: 8.3%.
The result for `Cc1nnc(SCC(=O)Nc2nc3c(s2)CC(C)CC3)s1` (configuration not stated) reads 1%.
As to `O=C(c1cc2sccc2n1Cc1ccccc1)N1CCc2ccccc21`, the cytotoxicity was 9.3%.
Consider `COc1ccc(Cl)cc1S(=O)(=O)n1nnc2ccccc21`, for which the cytotoxicity is 3.1%.
In the case of `COC(=O)c1cc(-c2ccc3c(c2)OCO3)nc2ccccc12`, the cytotoxicity is -9.6%.
The result for `NS(=O)(=O)c1ccc(NC=C2C(=O)OC3(CCCCC3)OC2=O)cc1` reads 6.2%; that for `CCc1nnc(NC(=O)CSc2nc3c(cc2C#N)CCCC3)s1`, -1.1%; that for `OCc1cn(-c2ccccc2)nc1-c1ccc2c(c1)OCCO2`, -21.5%.
Regarding `CCCCOc1cc(C)nc(NCc2ccccc2)n1`, the cytotoxicity was -30.8%.
The same measure for `FC(F)(F)c1cc(-c2cccs2)nc(N2CCOCC2)n1`: -7.3%; for `CN(C)CCN(Cc1ccccc1)c1ccnc(N(C)C)c1C#N`: -24.4%; for `CCn1c(N)c(C(=O)NCc2ccco2)sc1=S`: -6.5%.
The result for `NC1=NC(=O)CC(C(=O)NCc2ccccc2)S1` (configuration not stated) reads -6.8%; that for `CCn1c(Cc2ccccc2)nnc1SCC(=O)Nc1cc(C)on1`, 4.4%.
The result for `O=C(COc1cccc(-n2cnnn2)c1)N1CCOCC1` reads 18.5%; that for `Cc1cc(Nc2ccc3ccccc3c2)n2ncnc2n1`, -0.5%.
For `COc1ccc(C(=O)CSc2nnc(-c3ccc(S(=O)(=O)N4CCOCC4)cc3)o2)cc1`, the cytotoxicity was 56.1% (active).
With `O=C(Nc1ccc(O)cc1)c1ccc(C(=O)c2ccccc2)o1`, the cytotoxicity is -1.5%.
The result for `COc1cc(/C=C/C2=NC(=O)C(C)(C)O2)ccc1O` reads 53.4% (active); that for `Cc1cc(C)n(-c2ccc(C(=O)Nc3ccccc3N3CCOCC3)cc2)n1`, -4.1%; that for `Nc1nnc2c(n1)CCCC2`, 2.7%.
The result for `CCOc1ccc(N2CC(C(=O)Nc3ccccc3OC)CC2=O)cc1` (configuration not stated) reads -2.5%; that for `CC(NC(=O)c1cccs1)c1ccc2c(c1)OCO2` (configuration not stated), -2.3%; that for `COc1cc2c(=O)n(Cc3ccco3)c(=O)n(CC(=O)c3ccc(Br)cc3)c2cc1OC`, 86% (active).
The result for `O=C1CC(c2cccc(Cl)c2)Cc2nc(N3CCN(c4ccccc4)CC3)ncc21` (configuration not stated) reads 51.4% (active).
In the case of `Cc1ccc(O)c(CC(C)C)n1`, the cytotoxicity is -4.7%.
The result for `O=C(CCc1nc2ccccc2c(=O)[nH]1)OCc1nnc(-c2ccccc2)o1` reads 8.5%.
The result for `CCC(NC(C)C)C(O)c1ccc(O)c(O)c1` (configuration not stated) reads 15.3%; that for `O=C(c1ccc2c(=O)n(-c3ccccc3)c(=O)[nH]c2c1)N1CCCCC1`, -2.4%; that for `CCN(CC)C(=O)CSC1=Nc2ccccc2C2=NC(Cc3c[nH]c4ccccc34)C(=O)N12` (configuration not stated), -6.1%.
The result for `CCS(=O)(=O)c1nnnn1-c1ccccc1S(C)(=O)=O` reads 33.3%.
As for `CC(C)Oc1ccccc1C1CC(=O)Nc2cc3c(cc21)OCO3` (configuration not stated), the cytotoxicity was 39.1%.
The same measure for `CCCn1c(SCC#N)nc2c(c1=O)C1(CCCC1)Cc1ccccc1-2`: 47.8%; for `O=C(Cc1cccs1)Nc1nc2ccccc2s1`: 0.1%.
The result for `N#CCCS(=O)(=O)c1nnnn1-c1ccccc1` reads 64.6% (active); that for `O=C(CCNC(=O)c1ccc(Br)o1)NCc1ccccc1Cl`, -6.1%; that for `CC1CCN(S(=O)(=O)c2ccc3c(c2)c(=O)c(C(=O)NC2CCCC2)cn3C)CC1`, 77% (active).
The same measure for `CCCc1ccc(OCC(=O)O)cc1`: 3%; for `C/C(=C\c1ccco1)C1C(C#N)=C(N)OC2=C1C(=O)CC(C)(C)C2` (configuration not stated): -2%; for `Cn1cc(Cl)c(C(=O)N2CCN(c3ncccn3)CC2)n1`: 3.1%.
In the case of `COCCNC(=O)c1cnn2c(C(F)(F)F)cc(-c3ccc4c(c3)OCO4)nc12`, the cytotoxicity was 4.1%.
The result for `O=C(Nc1ccc(NC(=O)C2CC2)nc1)c1ccccn1` reads -20.6%.
Take `O=C(c1cccc(Cl)c1)N1CCN(c2ccccn2)CC1`: the cytotoxicity is -14.9%.
For `O=C(Oc1cccc(Oc2ccccc2)c1)N1CCOCC1`, the cytotoxicity is -6.3%.
Turning to `COc1ccc(-n2c(Cc3cccn3C)nnc2SCC(=O)NCc2ccco2)cc1`, the cytotoxicity is -5%.
The same measure for `CCCCCn1c(N)c(C#N)c2nc3ccccc3nc21`: 3.3%.

Source of the values: PubChem BioAssay AID430 (Sanford-Burnham Center for Chemical Genomics, 2006).
